# A number with no mark means an inactive call. Results filed as inconclusive are left out. Where a call stands in place of a potency, no number is given. Active and inactive are the calls of the source. The call rests on the fitted dose curve; in most records, active means well fitted curve in the direction sought with a large enough effect in the repeat runs; inconclusive means weak or mixed curves; inactive means no such curve, though single readings can be large; an effect the other way counts as inactive or inconclusive.
# How the values were obtained:
# [1] = qHTS RealTime-Glo MT Cell Viability Assay in HEK293 cells - 16 hour (AID 1224872); further: nearly all actives have a fitted effect of over 50% in size; further: potency means the concentration at half of the fitted maximal effect; on activity change, negative = cytotoxicity: top concentration of the series differs between compounds
# Outline: (§1)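 Assay medium contained NanoLuc luciferase plus cell-permeant prosubstrate, added with HEK293 cells at 600 cells/well. After 5 h at 37 C/5% CO2 compounds were added; plates stayed at 37 C for 40 h with serial luminescence reads.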
# [2] = qHTS RealTime-Glo MT Cell Viability Assay in HepG2 cells - 8 hour (AID 1224873); further: nearly all actives have a fitted effect of over 55% in size; further: potency means the concentration at half of the fitted maximal effect
# Outline: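 HepG2 cells mixed with RealTime-Glo MT reagents (NanoLuc plus cell-permeant prosubstrate) were seeded at 600 cells/well, incubated 5 h at 37 C/5% CO2, then pinned with compounds in DMSO; nonlytic luminescence tracked viability during 40 h treatment.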
# [3] = qHTS RealTime-Glo MT Cell Viability Assay in HEK293 cells - 40 hour (AID 1224874); conditions: RealTime-Glo luminescence; max response: stronger effect = lower value; further: nearly all actives have a fitted effect of over 50% in size; further: potency means the concentration at half of the fitted maximal effect
# Outline: (§2)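 Luminescence readout at each listed time point; HEK293, 600 cells/well, RealTime-Glo MT reagent added with cells; compounds pinned (23 nL in DMSO) after 5 h at 37 C; continuous culture at 37 C.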
# [4] = A CellTox Green Cytotoxicity Assay to monitor cytotoxicity in HEK293 cells - 24 hour (AID 1224875); further: nearly all actives have a fitted effect of over 45% in size; further: potency means the concentration at half of the fitted maximal effect; on activity change: series mostly up to about 77 µM
# Outline: (§3)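 Read-out: fluorescence of a cell-impermeant cyanine dye staining DNA of dead cells, proportional to cytotoxicity. HEK293, 600 cells/well with reagent, compound (23 nL DMSO) added after 5 h; reads at 0, 8, 16, 24, 32, 40 h.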
# [5] = A CellTox Green Cytotoxicity Assay to monitor cytotoxicity in HepG2 cells - 16 hour (AID 1224876); further: nearly all actives have a fitted effect of over 45% in size; further: potency means the concentration at half of the fitted maximal effect
# Outline: (§4)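 HepG2, 600 cells/well premixed w/ CellTox Green; 5 h settle, 37 C/5% CO2; pintool cpd add (DMSO); 37 C, 40 h; fluorescence read at 0, 8, 16, 24, 32, 40 h.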
# [6] = A CellTox Green Cytotoxicity Assay to monitor cytotoxicity in HepG2 cells - 24 hour (AID 1224878); further: nearly all actives have a fitted effect of over 45% in size; further: potency means the concentration at half of the fitted maximal effect
# Outline: as §4
# [7] = A CellTox Green Cytotoxicity Assay to monitor cytotoxicity in HepG2 cells - 40 hour (AID 1224879); further: nearly all actives have a fitted effect of over 40% in size; further: potency means the concentration at half of the fitted maximal effect
# Outline: as §4
# [8] = qHTS RealTime-Glo MT Cell Viability Assay in HEK293 cells - 0 hour (AID 1224880); further: top concentration of the series differs between compounds; nearly all actives have a fitted effect of over 45% in size
# Outline: as §2
# [9] = A CellTox Green Cytotoxicity Assay to monitor cytotoxicity in HEK293 cells - 32 hour (AID 1224881); further: nearly all actives have a fitted effect of over 40% in size; further: potency means the concentration at half of the fitted maximal effect
# Outline: as §3
# [10] = A CellTox Green Cytotoxicity Assay to monitor cytotoxicity in HepG2 cells - 32 hour (AID 1224883); further: nearly all actives have a fitted effect of over 50% in size; further: potency means the concentration at half of the fitted maximal effect
# Outline: as §4
# [11] = qHTS RealTime-Glo MT Cell Viability Assay in HepG2 cells - 16 hour (AID 1224885); further: nearly all actives have a fitted effect of over 50% in size; further: potency means the concentration at half of the fitted maximal effect
# Outline: (§5)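 qHTS, HepG2, 600 cells/well, RealTime-Glo (NanoLuc + prosubstrate) added with cells; 5 h preincubation; DMSO compound addition; 37 C; luminescence at 0/8/16/24/32/40 h.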
# [12] = qHTS RealTime-Glo MT Cell Viability Assay in HEK293 cells - 24 hour (AID 1224886); further: nearly all actives have a fitted effect of over 50% in size; further: potency means the concentration at half of the fitted maximal effect; on activity change, negative = cytotoxicity: top concentration of the series differs between compounds
# Outline: as §1
# [13] = qHTS RealTime-Glo MT Cell Viability Assay in HEK293 cells - 8 hour (AID 1224887); further: nearly all actives have a fitted effect of over 50% in size; further: potency means the concentration at half of the fitted maximal effect; on activity change, negative = cytotoxicity: top concentration of the series differs between compounds
# Outline: as §2
# [14] = A CellTox Green Cytotoxicity Assay to monitor cytotoxicity in HEK293 cells - 16 hour (AID 1224888); further: nearly all actives have a fitted effect of over 35% in size; further: potency means the concentration at half of the fitted maximal effect
# Outline: as §3
# [15] = qHTS RealTime-Glo MT Cell Viability Assay in HepG2 cells - 0 hour (AID 1224889); further: nearly all actives have a fitted effect of over 50% in size
# Outline: as §5
# [16] = A CellTox Green Cytotoxicity Assay to monitor cytotoxicity in HepG2 cells - 8 hour (AID 1224890); further: nearly all actives have a fitted effect of over 45% in size; further: potency means the concentration at half of the fitted maximal effect
# Outline: as §4
# [17] = qHTS RealTime-Glo MT Cell Viability Assay in HepG2 cells - 32 hour (AID 1224877); further: nearly all actives have a fitted effect of over 55% in size
# Outline: as §5
# [18] = A CellTox Green Cytotoxicity Assay to monitor cytotoxicity in HepG2 cells - 0 hour (AID 1224882); further: nearly all actives have a fitted effect of over 35% in size
# Outline: as §4
# [19] = A CellTox Green Cytotoxicity Assay to monitor cytotoxicity in HEK293 cells - 8 hour (AID 1224884); further: nearly all actives have a fitted effect of over 35% in size; further: potency means the concentration at half of the fitted maximal effect
# Outline: as §3
# [20] = qHTS assay to identify small molecule antagonists of the estrogen receptor alpha (ER-alpha) signaling pathway using the BG1 cell line in the presence of 0.1 nM 17-beta-estradiol - cell viability counter screen (AID 1259241); further: nearly all actives have a fitted effect of over 40% in size; further: potency means the concentration at half of the fitted maximal effect
# Outline: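 VM7Luc4E2, 4,000 cells/well, phenol red-free medium + 10% charcoal-stripped FBS; 24 hr plating; cpd + 0.1 nM E2 final, 22 hr 37C/5% CO2; CellTiter-Fluor 30 min, fluorescence.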
structure (smiles),measurement,setting,value
BrCCCBr,Potency,[1],inactive
same,Potency,[2],inactive
same,max response,[3],6.85%
same,Potency,[4],inactive
same,Potency,[5],inactive
same,Potency,[6],inactive
same,Potency,[7],inactive
same,Potency,[8],inactive
same,Potency,[9],inactive
same,Potency,[10],inactive
same,Potency,[11],inactive
same,Potency,[12],inactive
same,Potency,[13],inactive
same,Potency,[14],inactive
same,Potency,[15],inactive
same,Potency,[16],inactive
CNC(=O)CSP(=O)(OC)OC,Potency,[1],inactive
same,Potency,[2],inactive
same,max response,[3],5.27%
same,Potency,[4],inactive
same,Potency,[17],inactive
same,Potency,[7],inactive
same,Potency,[8],inactive
same,Potency,[9],inactive
same,Potency,[18],inactive
same,Potency,[10],inactive
same,Potency,[19],inactive
same,Potency,[11],inactive
same,Potency,[12],inactive
same,Potency,[13],inactive
same,Potency,[14],inactive
same,Potency,[16],inactive
BrCC(Br)(Br)Br,Potency,[1],25500 nM (active)
same,Potency,[2],inactive
same,Potency,[3],45300 nM (active)
same,Potency,[4],inactive
same,Potency,[17],inactive
same,Potency,[6],inactive
same,Potency,[7],inactive
same,Potency,[8],inactive
same,Potency,[9],inactive
same,Potency,[10],inactive
same,Potency,[19],inactive
same,Potency,[11],inactive
same,Potency,[12],45300 nM (active)
same,Potency,[13],16100 nM (active)
same,Potency,[14],inactive
same,Potency,[15],inactive
same,Potency,[16],inactive
same,Potency,[20],inactive
COP(=S)(NC(C)C)Oc1ccc(C)cc1[N+](=O)[O-] (stereo not given),Potency,[1],inactive
same,Potency,[2],inactive
same,max response,[3],-12.5%
same,Potency,[4],inactive
same,Potency,[17],inactive
same,Potency,[7],inactive
same,Potency,[8],inactive
same,Potency,[9],inactive
same,Potency,[18],inactive
same,Potency,[10],inactive
same,Potency,[19],inactive
same,Potency,[11],inactive
same,Potency,[12],inactive
same,Potency,[13],inactive
same,Potency,[14],inactive
same,Potency,[15],inactive
same,Potency,[16],inactive
CCC[CH2][Sn]([CH2]CCC)([CH2]CCC)[O][Sn]([CH2]CCC)([CH2]CCC)[CH2]CCC,Potency,[1],214 nM (active)
same,Potency,[2],956 nM (active)
same,Potency,[3],151 nM (active)
same,Potency,[4],427 nM (active)
same,Potency,[6],537 nM (active)
same,Potency,[7],537 nM (active)
same,Potency,[9],339 nM (active)
same,cytotoxicity,[18],5.3% [at 6.97 µM]
same,Potency,[19],2.14 µM (active)
same,Potency,[11],676 nM (active)
same,Potency,[12],191 nM (active)
same,Potency,[13],269 nM (active)
same,Potency,[14],1.7 µM (active)
same,"activity change, negative = cytotoxicity",[15],23.4% [at 6.97 µM]
same,Potency,[16],676 nM (active)
same,"activity change, negative = cytotoxicity",[20],-23.5% [at 8.39 µM]
CCOP(=S)(OCC)SC(CCl)N1C(=O)c2ccccc2C1=O (stereo not given),Potency,[1],inactive
same,Potency,[2],inactive
same,max response,[3],6.49%
same,Potency,[4],inactive
same,Potency,[5],inactive
same,Potency,[9],inactive
same,Potency,[18],inactive
same,Potency,[11],inactive
same,Potency,[12],inactive
same,Potency,[13],inactive
same,Potency,[14],inactive
same,Potency,[16],inactive
same,Potency,[20],inactive
CCOP(=O)(Sc1ccccc1)Sc1ccccc1,Potency,[1],inactive
same,Potency,[2],inactive
same,max response,[3],-12.3%
same,Potency,[4],inactive
same,Potency,[5],inactive
same,Potency,[6],inactive
same,Potency,[7],inactive
same,Potency,[8],inactive
same,Potency,[9],inactive
same,Potency,[18],inactive
same,Potency,[19],inactive
same,Potency,[11],inactive
same,Potency,[12],inactive
same,Potency,[13],inactive
same,Potency,[14],inactive
same,Potency,[16],inactive
same,Potency,[20],inactive
C#CCO,Potency,[1],inactive
same,Potency,[2],inactive
same,max response,[3],3.5%
same,Potency,[4],inactive
same,Potency,[5],inactive
same,Potency,[6],inactive
same,Potency,[7],inactive
same,Potency,[8],inactive
same,Potency,[9],inactive
same,Potency,[18],inactive
same,Potency,[10],inactive
same,Potency,[19],inactive
same,Potency,[11],inactive
same,Potency,[12],inactive
same,Potency,[13],inactive
same,Potency,[15],inactive
same,Potency,[16],inactive
same,Potency,[20],inactive
COC(=O)c1ccccc1S(=O)(=O)NC(=O)Nc1nc(C)nc(OC)n1,Potency,[1],inactive
same,Potency,[2],inactive
same,max response,[3],0.753%
same,Potency,[4],inactive
same,Potency,[17],inactive
same,Potency,[7],inactive
same,Potency,[8],inactive
same,Potency,[9],inactive
same,Potency,[18],inactive
same,Potency,[10],inactive
same,Potency,[19],inactive
same,Potency,[11],inactive
same,Potency,[12],inactive
same,Potency,[13],inactive
same,Potency,[14],inactive
same,Potency,[15],inactive
same,Potency,[16],inactive
C[N+]1(C)[C@@H]2CC[C@H]1CC(OC(=O)C(CO)c1ccccc1)C2 (stereo not given in full),Potency,[1],inactive
same,Potency,[2],inactive
same,max response,[3],8.28%
same,Potency,[4],inactive
same,Potency,[5],inactive
same,Potency,[6],inactive
same,Potency,[7],inactive
same,Potency,[8],inactive
same,Potency,[9],inactive
same,Potency,[18],inactive
same,Potency,[10],inactive
same,Potency,[19],inactive
same,Potency,[11],inactive
same,Potency,[12],inactive
same,Potency,[13],inactive
same,Potency,[15],inactive
same,Potency,[16],inactive
same,Potency,[20],inactive
CNC(=O)/C=C(\C)OP(=O)(OC)OC,Potency,[1],inactive
same,Potency,[2],inactive
same,max response,[3],6.16%
same,Potency,[4],inactive
same,Potency,[5],inactive
same,Potency,[7],inactive
same,Potency,[8],inactive
same,Potency,[9],inactive
same,Potency,[18],inactive
same,Potency,[19],inactive
same,Potency,[11],inactive
same,Potency,[12],inactive
same,Potency,[13],inactive
same,Potency,[14],inactive
same,Potency,[15],inactive
same,Potency,[16],inactive
same,Potency,[20],inactive
CCCCn1cc[n+](C)c1 (tested in a mixture with another compound),Potency,[1],inactive
same,Potency,[2],inactive
same,max response,[3],0.0469%
same,Potency,[4],inactive
same,Potency,[17],inactive
same,Potency,[7],inactive
same,Potency,[8],inactive
same,Potency,[9],inactive
same,Potency,[18],inactive
same,Potency,[10],inactive
same,Potency,[11],inactive
same,Potency,[12],inactive
same,Potency,[13],inactive
same,Potency,[14],inactive
same,Potency,[15],inactive
same,Potency,[16],inactive
ClSC(Cl)(Cl)Cl,Potency,[1],inactive
same,Potency,[2],inactive
same,max response,[3],0.633%
same,Potency,[4],inactive
same,Potency,[17],inactive
same,Potency,[6],inactive
same,Potency,[7],inactive
same,Potency,[8],inactive
same,Potency,[9],inactive
same,Potency,[18],inactive
same,Potency,[10],inactive
same,Potency,[19],inactive
same,Potency,[11],inactive
same,Potency,[12],inactive
same,Potency,[13],inactive
same,Potency,[14],inactive
same,Potency,[15],inactive
same,Potency,[16],inactive
same,Potency,[20],inactive
C=C(C)C(=O)[O][Sn]([CH2]CCC)([CH2]CCC)[CH2]CCC,Potency,[1],389 nM (active)
same,Potency,[2],616 nM (active)
same,Potency,[3],245 nM (active)
same,Potency,[4],2190 nM (active)
same,Potency,[5],490 nM (active)
same,Potency,[7],389 nM (active)
same,Potency,[8],inactive
same,Potency,[9],490 nM (active)
same,Potency,[18],inactive
same,Potency,[10],616 nM (active)
same,Potency,[19],11 µM (active)
same,Potency,[11],436 nM (active)
same,Potency,[12],309 nM (active)
same,Potency,[13],776 nM (active)
same,Potency,[14],8.71 µM (active)
same,Potency,[16],871 nM (active)
same,Potency,[20],770 nM (active)

# From PubChem BioAssay (Tox21)
